Several values for one entry are separate records, joined by “and”; a condition that tells them apart may be missing. Identical values can stand only once. Inconclusive results are not listed. Activity calls are given as the source filed them. Calls follow the shape of the dose curve; as a rule, active = well fitted curve in the direction sought with a large enough effect in the repeat runs; inconclusive = weak or mixed curves; inactive = no such curve, though single readings can be large; an effect the other way counts as inactive or inconclusive.
How the values were obtained:
[1] = Caspase-3/7 induction in CHO-K1 cells by small molecules, qHTS cell viability counter screen (AID 1346979); also: nearly all actives have a fitted effect of over 35% in size; also: potency is read from the fitted curve at half-maximal effect
In short: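 Viability readout by fluorescence (CellTiter-Fluor) on wild-type CHO-K1 cells exposed for 16hr at 37C and 5% CO2 to compounds delivered in DMSO; reagent incubated 1hr before reading.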

[2] = Caspase-3/7 induction in CHO-K1 cells by small molecules, qHTS assay (AID 1346980); also: nearly all actives have a fitted effect of over 15% in size; also: potency is read from the fitted curve at half-maximal effect
In short: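 Wild-type CHO-K1 cells exposed to compounds for 17hr at 37 C, 5% CO2. Caspase-3/7 activity then measured by Caspase-Glo 3/7 luminescence after 30min at room temperature.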

[3] = Caspase-3/7 induction in HepG2 cells by small molecules, qHTS cell viability counter screen (AID 1346981); also: nearly all actives have a fitted effect of over 30% in size; also: potency is read from the fitted curve at half-maximal effect; as to activity change, negative = cytotoxicity: series mostly up to about 92 µM
In short: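 HepG2, WT, 2,000 cells/well; 5 hr pre-incubation 37 C/5% CO2; compound pin-transferred from DMSO; 16 hr exposure; CellTiter-Fluor, 1 hr; fluorescence read.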

[4] = target: Nuclear receptor subfamily 1 group I member 2 (Homo sapiens) (UniProt O75469); experiment: Human pregnane X receptor (PXR) small molecule agonists, qHTS assay (AID 1346982); also: nearly all actives have a fitted effect of over 35% in size; also: potency is read from the fitted curve at half-maximal effect
Chain of Nuclear receptor subfamily 1 group I member 2 (Homo sapiens) (O75469 whole entry, looked up): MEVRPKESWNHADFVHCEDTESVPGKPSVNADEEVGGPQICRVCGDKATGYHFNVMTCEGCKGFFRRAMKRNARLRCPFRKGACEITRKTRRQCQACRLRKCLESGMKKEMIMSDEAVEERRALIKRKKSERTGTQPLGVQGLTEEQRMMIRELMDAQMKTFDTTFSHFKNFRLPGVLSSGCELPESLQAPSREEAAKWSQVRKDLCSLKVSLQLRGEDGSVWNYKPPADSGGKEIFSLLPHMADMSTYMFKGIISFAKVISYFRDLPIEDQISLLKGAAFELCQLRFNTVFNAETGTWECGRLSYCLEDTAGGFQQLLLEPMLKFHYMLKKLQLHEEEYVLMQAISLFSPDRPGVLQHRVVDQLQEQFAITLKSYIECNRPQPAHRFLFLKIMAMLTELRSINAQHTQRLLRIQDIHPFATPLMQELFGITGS
In short: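 Luciferase signal from ONE-Glo (30 min, room temperature) measured activation of hPXR-driven CYP3A4 reporter expression in PXR-Luc HepG2 cells treated with compounds for 24 hr at 37 C.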

[5] = target: Nuclear receptor subfamily 1 group I member 2 (Rattus norvegicus) (UniProt Q9R1A7); experiment: Rat pregnane X receptor (rPXR) activation by small molecules, qHTS assay (AID 1346983); details: rPXR luciferase reporter cells, One-Glo luminescence, 24 h; max activation: active compounds read high; also: nearly all actives have a fitted effect of over 20% in size
Chain of Nuclear receptor subfamily 1 group I member 2 (Rattus norvegicus) (Q9R1A7 whole entry, looked up): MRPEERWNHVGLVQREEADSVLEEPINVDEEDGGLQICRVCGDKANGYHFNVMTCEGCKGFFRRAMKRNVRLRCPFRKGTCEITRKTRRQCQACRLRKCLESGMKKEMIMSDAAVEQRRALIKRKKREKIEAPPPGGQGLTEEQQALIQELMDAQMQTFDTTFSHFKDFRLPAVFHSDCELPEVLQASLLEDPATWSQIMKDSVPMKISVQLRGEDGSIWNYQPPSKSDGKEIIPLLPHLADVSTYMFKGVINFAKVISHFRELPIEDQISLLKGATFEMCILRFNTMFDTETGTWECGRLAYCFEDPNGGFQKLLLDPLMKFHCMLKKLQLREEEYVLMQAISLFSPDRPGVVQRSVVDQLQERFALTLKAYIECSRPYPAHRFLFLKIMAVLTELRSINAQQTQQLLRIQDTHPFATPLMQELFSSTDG
In short: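 Cell-based rPXR activation assay: rPXR cells, 2,000 per well, rested 5hr at 37 C, then exposed to compounds in DMSO for 24 hr at 37 C. Luciferase activity read by One-Glo luminescence after 30 min at room temperature.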

[6] = target: Nuclear receptor subfamily 1 group I member 2 (Homo sapiens) (UniProt O75469); experiment: CYP3A4 induction through human pregnane X receptor (PXR) by small molecules, qHTS assay (AID 1346984); also: nearly all actives have a fitted effect of over 40% in size; also: potency is read from the fitted curve at half-maximal effect
In short: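 Luminescence readout: luciferase signal after One-Glo (30 min, room temperature), following 3 h at 37C with 3uM final Luciferin-IPA P450 substrate. Cells were DPX-2 (HepG2, PXR/CYP3A4-luc co-transfected) dosed for 24 h.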

[7] = target: Cytochrome P450 2C19 (Homo sapiens) (UniProt P33261); experiment: Cytochrome P450 Family 2 Subfamily C Member 19 (CYP2C19) small molecule antagonists: luciferase reporter qHTS assay (AID 1671197); also: nearly all actives have a fitted effect of over 65% in size; also: potency is read from the fitted curve at half-maximal effect; as to activity change, negative = inhibition: series mostly up to about 120 µM
Chain of Cytochrome P450 2C19 (Homo sapiens) (P33261 whole entry, looked up): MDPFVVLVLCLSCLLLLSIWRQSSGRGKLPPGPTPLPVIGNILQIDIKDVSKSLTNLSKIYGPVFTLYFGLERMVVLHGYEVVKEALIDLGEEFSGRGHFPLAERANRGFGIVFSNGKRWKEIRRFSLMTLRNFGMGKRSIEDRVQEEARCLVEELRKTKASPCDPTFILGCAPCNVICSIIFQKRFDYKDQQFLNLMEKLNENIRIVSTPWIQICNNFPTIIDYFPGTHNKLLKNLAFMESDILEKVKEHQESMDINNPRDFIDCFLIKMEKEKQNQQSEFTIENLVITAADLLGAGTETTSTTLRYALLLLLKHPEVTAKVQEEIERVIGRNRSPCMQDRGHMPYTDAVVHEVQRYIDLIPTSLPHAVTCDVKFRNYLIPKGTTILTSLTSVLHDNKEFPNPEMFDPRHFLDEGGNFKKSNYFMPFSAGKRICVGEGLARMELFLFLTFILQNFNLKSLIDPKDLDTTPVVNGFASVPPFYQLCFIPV
In short: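 Luminescent readout of CYP2C19 activity: luciferin product detected 20 min after adding detection reagent. Before that, compound and enzyme-substrate mix preincubated 10 min at room temperature; NADPH-regenerating system started a 1 h, 37C reaction. Ketoconazole as positive control.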

[8] = target: Cytochrome P450 2C9 (Homo sapiens) (UniProt P11712); experiment: Cytochrome P450 Family 2 Subfamily C Member 9 (CYP2C9) small molecule antagonists: luciferase reporter qHTS assay (AID 1671198); also: nearly all actives have a fitted effect of over 50% in size; also: potency is read from the fitted curve at half-maximal effect; as to activity change, negative = inhibition: series mostly up to about 120 µM
Chain of Cytochrome P450 2C9 (Homo sapiens) (P11712 whole entry, looked up): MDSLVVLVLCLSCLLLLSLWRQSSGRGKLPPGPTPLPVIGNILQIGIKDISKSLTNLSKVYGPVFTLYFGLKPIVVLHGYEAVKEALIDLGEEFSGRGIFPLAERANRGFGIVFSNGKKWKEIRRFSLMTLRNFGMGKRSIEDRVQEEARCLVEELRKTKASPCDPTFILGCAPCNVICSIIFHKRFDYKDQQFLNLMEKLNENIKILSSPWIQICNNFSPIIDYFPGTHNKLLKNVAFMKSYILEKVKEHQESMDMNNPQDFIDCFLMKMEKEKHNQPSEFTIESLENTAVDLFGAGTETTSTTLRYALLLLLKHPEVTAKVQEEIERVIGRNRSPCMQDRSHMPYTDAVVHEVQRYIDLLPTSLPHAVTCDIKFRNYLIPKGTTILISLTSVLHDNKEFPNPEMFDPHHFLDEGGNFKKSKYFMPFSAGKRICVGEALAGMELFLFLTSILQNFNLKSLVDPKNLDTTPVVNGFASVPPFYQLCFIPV
In short: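 P450-Glo proluciferin substrate with CYP2C9 enzyme; 10 min RT preincubation, then NADPH regeneration 1 h at 37C; luciferin detection reagent 20 min RT, luminescence in relative luminescence units.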

[9] = target: Cytochrome P450 1A2 (Homo sapiens) (UniProt P05177); experiment: Cytochrome P450 Family 1 Subfamily A Member 2 (CYP1A2) small molecule antagonists: luciferase reporter qHTS assay (AID 1671199); also: nearly all actives have a fitted effect of over 50% in size; also: potency is read from the fitted curve at half-maximal effect; as to activity change, negative = inhibition: series mostly up to about 120 µM
Chain of Cytochrome P450 1A2 (Homo sapiens) (P05177 whole entry, looked up): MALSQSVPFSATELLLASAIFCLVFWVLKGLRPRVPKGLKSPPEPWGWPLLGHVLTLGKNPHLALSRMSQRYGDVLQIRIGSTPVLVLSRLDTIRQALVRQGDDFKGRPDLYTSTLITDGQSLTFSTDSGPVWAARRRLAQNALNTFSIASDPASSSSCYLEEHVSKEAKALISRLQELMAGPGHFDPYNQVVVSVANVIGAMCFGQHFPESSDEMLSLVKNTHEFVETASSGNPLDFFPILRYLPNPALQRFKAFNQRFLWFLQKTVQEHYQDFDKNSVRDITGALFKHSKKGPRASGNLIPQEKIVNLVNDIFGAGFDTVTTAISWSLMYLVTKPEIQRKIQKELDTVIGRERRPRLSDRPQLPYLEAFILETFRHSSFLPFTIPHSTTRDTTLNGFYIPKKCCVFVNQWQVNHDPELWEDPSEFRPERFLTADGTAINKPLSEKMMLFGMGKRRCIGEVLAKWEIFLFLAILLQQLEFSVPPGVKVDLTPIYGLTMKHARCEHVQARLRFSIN
In short: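 P450-Glo CYP1A2, 1536-well qHTS: enzyme/proluciferin substrate + cpd (DMSO), 10 min RT; NADPH regen, 1 h RT; detection reagent, 20 min; luminescence, RLU.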

[10] = target: Voltage-gated inwardly rectifying potassium channel KCNH2 (Homo sapiens) (UniProt Q12809); experiment: Human Ether-a-go-go-Related Gene (hERG) channel small molecule antagonists: fluorescence cell-based qHTS assay (AID 1671200); also: nearly all actives have a fitted effect of over 50% in size; also: potency is read from the fitted curve at half-maximal effect;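 as to activity change, negative = inhibition: hERG-expressing U2OS cells given a thallium stimulus after FluxOR II dye loading; series mostly up to about 77 µM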
Chain of Voltage-gated inwardly rectifying potassium channel KCNH2 (Homo sapiens) (Q12809 whole entry, looked up): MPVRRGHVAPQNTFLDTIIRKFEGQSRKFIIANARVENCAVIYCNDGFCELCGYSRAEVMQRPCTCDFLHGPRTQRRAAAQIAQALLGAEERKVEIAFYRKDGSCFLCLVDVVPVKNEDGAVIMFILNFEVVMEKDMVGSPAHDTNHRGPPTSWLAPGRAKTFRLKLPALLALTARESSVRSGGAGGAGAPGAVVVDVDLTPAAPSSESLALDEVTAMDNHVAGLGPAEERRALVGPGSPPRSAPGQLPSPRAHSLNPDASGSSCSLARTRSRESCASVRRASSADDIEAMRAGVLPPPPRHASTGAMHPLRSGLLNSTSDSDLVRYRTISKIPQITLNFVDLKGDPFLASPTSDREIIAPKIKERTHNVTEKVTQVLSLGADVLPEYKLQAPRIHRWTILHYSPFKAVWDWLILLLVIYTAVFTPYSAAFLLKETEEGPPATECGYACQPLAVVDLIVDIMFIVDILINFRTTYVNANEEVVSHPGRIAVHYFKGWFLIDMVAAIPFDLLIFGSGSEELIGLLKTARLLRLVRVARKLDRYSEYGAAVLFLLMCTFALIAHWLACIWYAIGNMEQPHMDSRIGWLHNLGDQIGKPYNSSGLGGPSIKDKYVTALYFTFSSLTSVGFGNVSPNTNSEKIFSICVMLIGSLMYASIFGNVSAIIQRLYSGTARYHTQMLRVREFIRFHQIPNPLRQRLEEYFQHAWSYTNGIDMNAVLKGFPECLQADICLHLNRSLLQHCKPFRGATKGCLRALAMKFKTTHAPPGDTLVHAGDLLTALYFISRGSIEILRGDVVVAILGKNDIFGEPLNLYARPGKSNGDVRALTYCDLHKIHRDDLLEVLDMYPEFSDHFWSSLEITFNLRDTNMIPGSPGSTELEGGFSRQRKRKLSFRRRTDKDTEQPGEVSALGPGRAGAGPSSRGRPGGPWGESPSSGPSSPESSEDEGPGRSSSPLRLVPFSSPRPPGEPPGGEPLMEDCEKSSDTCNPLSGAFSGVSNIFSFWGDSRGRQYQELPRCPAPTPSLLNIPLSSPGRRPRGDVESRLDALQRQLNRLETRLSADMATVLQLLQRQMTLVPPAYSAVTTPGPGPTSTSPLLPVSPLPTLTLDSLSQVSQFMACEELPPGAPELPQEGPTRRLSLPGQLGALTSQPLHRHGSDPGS
In short: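 Thallium served as the potassium surrogate; its influx into dye-loaded U2OS cells carrying the channel was measured by fluorescence over 2 min.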

[11] = target: Cytochrome P450 2D6 (Homo sapiens) (UniProt P10635); experiment: Cytochrome P450 Family 2 Subfamily D Member 6 (CYP2D6) small molecule antagonists: luciferase reporter qHTS assay (AID 1671196); also: nearly all actives have a fitted effect of over 50% in size; also: potency is read from the fitted curve at half-maximal effect; as to activity change, negative = inhibition: series mostly up to about 120 µM
Chain of Cytochrome P450 2D6 (Homo sapiens) (P10635 whole entry, looked up): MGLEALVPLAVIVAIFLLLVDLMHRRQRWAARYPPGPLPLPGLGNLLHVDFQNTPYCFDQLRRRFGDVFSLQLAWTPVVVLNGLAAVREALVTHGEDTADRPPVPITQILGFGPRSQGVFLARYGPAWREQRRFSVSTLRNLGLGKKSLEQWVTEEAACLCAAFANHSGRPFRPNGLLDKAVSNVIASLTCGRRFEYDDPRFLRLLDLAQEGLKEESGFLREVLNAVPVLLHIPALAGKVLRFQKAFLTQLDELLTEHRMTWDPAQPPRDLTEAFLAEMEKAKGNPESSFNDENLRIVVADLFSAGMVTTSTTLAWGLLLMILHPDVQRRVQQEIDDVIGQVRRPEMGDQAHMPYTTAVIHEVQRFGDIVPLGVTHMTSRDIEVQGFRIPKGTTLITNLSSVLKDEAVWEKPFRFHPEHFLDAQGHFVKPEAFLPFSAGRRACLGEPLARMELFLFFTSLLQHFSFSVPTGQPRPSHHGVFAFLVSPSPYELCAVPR
In short: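 Read-out is luminescence from luciferin formed by CYP2D6 turnover of a proluciferin substrate, recorded as relative luminescence units. Reactions ran 1 h at room temperature after NADPH regeneration solution was added.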

[12] = target: Nuclear receptor subfamily 1 group I member 2 (Homo sapiens) (UniProt O75469); experiment: Human pregnane X receptor (PXR) activation by small molecules, qHTS assay (AID 1346985); also: nearly all actives have a fitted effect of over 40% in size; also: potency is read from the fitted curve at half-maximal effect
In short: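 DPX-2 cells (HepG2 co-transfected with a PXR response element and a CYP3A4-promoter luciferase construct) were seeded at 2,000 per well, rested 5 hr at 37C, then exposed to DMSO-dissolved compounds for 24 hr. Activation was read as luciferase luminescence.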

[13] = target: Cytochrome P450 3A4 (Homo sapiens) (UniProt P08684); experiment: Cytochrome P450 Family 3 Subfamily A Member 4 (CYP3A4) small molecule antagonists: luciferase reporter qHTS assay (AID 1671201); also: nearly all actives have a fitted effect of over 50% in size; also: potency is read from the fitted curve at half-maximal effect; as to activity change, negative = inhibition: series mostly up to about 120 µM
Chain of Cytochrome P450 3A4 (Homo sapiens) (P08684 whole entry, looked up): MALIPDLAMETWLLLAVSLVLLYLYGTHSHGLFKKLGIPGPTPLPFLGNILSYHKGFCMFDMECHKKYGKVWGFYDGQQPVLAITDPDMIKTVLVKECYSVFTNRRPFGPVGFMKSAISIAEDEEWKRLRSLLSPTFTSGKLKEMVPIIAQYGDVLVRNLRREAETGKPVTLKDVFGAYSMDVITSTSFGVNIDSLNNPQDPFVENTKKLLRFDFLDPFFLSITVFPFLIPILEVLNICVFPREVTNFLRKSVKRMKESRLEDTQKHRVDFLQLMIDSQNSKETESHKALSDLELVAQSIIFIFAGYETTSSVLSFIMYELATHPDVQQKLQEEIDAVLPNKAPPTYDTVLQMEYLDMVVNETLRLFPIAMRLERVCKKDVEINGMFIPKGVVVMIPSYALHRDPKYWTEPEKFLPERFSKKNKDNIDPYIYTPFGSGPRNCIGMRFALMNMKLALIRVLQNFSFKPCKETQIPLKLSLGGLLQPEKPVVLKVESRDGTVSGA
In short: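 Relative luminescence units after 20 min with luciferin detection reagent served as read-out. Beforehand, CYP3A4 turned over a proluciferin substrate for 1 h at room temperature with NADPH regeneration, following 10 min compound preincubation.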
% is scaled to controls: 0 for no effect and ±100 for the full control effect.

COc1cc(C=C2CCC/C(=C\c3ccc(O)c(OC)c3)C2=O)ccc1O
active: Potency [1] 29.8 µM | Potency [3] 29.8 µM | Potency [7] 24.5 µM | Potency [8] 15.5 µM
inactive: Potency [2] | Potency [4] | max activation [5] -7.88% | Potency [6] | Potency [9] | Potency [10]

CCCCOCC
inactive: Potency [1] | Potency [2] | Potency [3] | Potency [4] | Potency [11] | Potency [7] | Potency [8] | Potency [9] | Potency [10]

CCCCN(CCCC)CCC(O)c1cc2c(Cl)cc(Cl)cc2c2cc(C(F)(F)F)ccc12 (stereo not given)
active: Potency [1] 26.6 µM | Potency [4] 21.1 µM | Potency [11] 1.55 µM | Potency [10] 1.07 µM
inactive: Potency [2] | Potency [3] | max activation [5] -2.62% | Potency [6] | Potency [12] | Potency [7] | Potency [8]

COc1cccc(CCc2ccccc2OCC(CN(C)C)OC(=O)CCC(=O)O)c1 (stereo not given)
active: Potency [6] 12.6 µM | Potency [11] 0.692 µM | Potency [7] 34.7 µM | Potency [9] 30.9 µM
inactive: Potency [1] | Potency [2] | Potency [3] | Potency [4] | max activation [5] -1.75% | Potency [8] | Potency [10]

CCCCCCCCCCCCCCCC
active: Potency [8] 39.9 µM
inactive: Potency [1] | Potency [2] | Potency [3] | Potency [4] | Potency [11] | Potency [7] | Potency [9] | Potency [10] | Potency [13]

Clc1ccccc1CN1CCc2sccc2C1
inactive: Potency [1] | Potency [2] | Potency [3]

NC(=O)C(=O)N/N=C/c1ccc([N+](=O)[O-])o1
active: Potency [1] 23.7 µM
inactive: Potency [2] | Potency [3] | Potency [4] | max activation [5] -0.701% | Potency [6] | Potency [12] | Potency [11] | Potency [7] | Potency [9] | Potency [10] | Potency [13]

CCCCCCCOC(=O)c1ccc(O)cc1
active: Potency [1] 61.2 µM and 61.1 µM | Potency [4] 61.1 µM | Potency [11] 71 µM | Potency [7] 7.1 µM and 20 µM | Potency [8] 35.6 µM and 39.9 µM | Potency [9] 5.64 µM and 20 µM
inactive: Potency [2] | Potency [3]

N[C@@H](CSSC[C@H](N)C(=O)O)C(=O)O
inactive: activity change, negative = cytotoxicity [1] -1.36% [at 0.349 µM] | caspase-3/7 activation [2] 0.0732% [at 0.349 µM] | activity change, negative = cytotoxicity [3] 6.72% [at 0.349 µM] | activation [4] -0.742% [at 0.349 µM] | max activation [5] -1.39% | Potency [6] | Potency [12] | activity change, negative = inhibition [11] -4.15% [at 0.435 µM] | activity change, negative = inhibition [7] -14.3% [at 0.435 µM] | activity change, negative = inhibition [8] 1.25% [at 0.435 µM] | activity change, negative = inhibition [9] -15.1% [at 0.435 µM] | activity change, negative = inhibition [10] -0.819% [at 0.29 µM] | activity change, negative = inhibition [13] 5.27% [at 0.435 µM]

C/C=C/C(=O)Oc1c(CCCCCC(C)C)cc([N+](=O)[O-])cc1[N+](=O)[O-]
inactive: Potency [11]
active: Potency [1] 15.4 µM | Potency [2] 48.6 µM | Potency [3] 27.3 µM | Potency [4] 21.7 µM | Potency [7] 35.6 µM | Potency [8] 2.52 µM | Potency [9] 25.2 µM | Potency [10] 21.9 µM

CO[C@H]1C=CO[C@@]2(C)Oc3c(C)c(O)c4c(O)c(cc(O)c4c3C2=O)NC(=O)/C(C)=C\C=C/[C@H](C)[C@H](O)[C@@H](C)[C@@H](O)[C@@H](C)[C@H](OC(C)=O)[C@@H]1C
active: Potency [1] 19.5 µM | Potency [3] 61.6 µM | Potency [4] 7.75 µM | Potency [11] 35.8 µM | Potency [7] 20.2 µM | Potency [8] 10.1 µM | Potency [13] 1.27 µM
inactive: Potency [2] | max activation [5] -1.49% | Potency [6] | Potency [12]

O=C(O)Cc1ccc(OCCNC[C@H](O)c2ccccc2)cc1
inactive: Potency [1] | Potency [2] | Potency [3] | Potency [4] | Potency [11] | Potency [7] | Potency [8] | Potency [9] | Potency [10] | Potency [13]

CCC1(c2cnc[nH]2)Cc2ccccc2C1
active: Potency [11] 0.977 µM | Potency [7] 0.977 µM | Potency [8] 1.55 µM | Potency [9] 8.12 µM
inactive: Potency [1] | Potency [2] | Potency [3] | Potency [4] | Potency [10]

CCN(CC)CCCN(c1ccccc1)C1Cc2ccccc2C1
inactive: Potency [1] | Potency [2] | Potency [3] | Potency [4] | max activation [5] -18.4% | Potency [6] | Potency [8] | Potency [13]
active: Potency [12] 5.01 µM | Potency [10] 2.13 µM

Oc1c(Br)cc(Br)c2cccnc12
inactive: Potency [2] | Potency [3] | max activation [5] -2.52% | Potency [11] | Potency [7] | Potency [10] | Potency [13]
active: Potency [1] 23.7 µM | Potency [4] 29.8 µM | Potency [6] 1 µM

O=C[C@H](O)[C@H](O)[C@H](O)CO
inactive: Potency [1] | Potency [2] | Potency [3] | Potency [4] | Potency [11] | Potency [7] | Potency [8] | Potency [9] | Potency [10] | Potency [13]

Cc1nc(Nc2ncc(C(=O)Nc3c(C)cccc3Cl)s2)cc(N2CCN(CCO)CC2)n1
inactive: Potency [2] | Potency [6] | Potency [11] | Potency [9] | Potency [10]
active: Potency [1] 13.3 µM | Potency [3] 18.8 µM | Potency [4] 1.06 µM

CCCCOc1ccc(C(=O)CCN2CCCCC2)cc1
active: Potency [1] 29.8 µM | Potency [4] 6.68 µM | Potency [11] 5.49 µM | Potency [8] 17.4 µM
inactive: Potency [2] | Potency [3] | max activation [5] -1.67% | Potency [6] | Potency [12] | Potency [9] | Potency [13]

CC(C)N=C(N)/N=C(\N)Nc1ccc(Cl)cc1
active: Potency [1] 11.9 µM | Potency [11] 5.49 µM | Potency [7] 15.5 µM
inactive: Potency [2] | Potency [3] | Potency [4] | max activation [5] -16.8% | Potency [6] | Potency [12] | Potency [13]

CCNc1nc(NC(C)CC)nc(OC)n1 (stereo not given)
active: Potency [4] 24.3 µM | Potency [7] 7.96 µM | Potency [9] 25.2 µM
inactive: Potency [1] | Potency [2] | Potency [3] | Potency [11] | Potency [8] | Potency [10] | Potency [13]

Reference: PubChem BioAssay (Tox21)
